Assay results: the supplement of paper PMC11417369
± gives the standard deviation of the averaged measurements. Whole data set: some 25,000 sequences, median “ln(normalized median fluorescence intensity)” near 10, cut for the highest 2% near 12. Shown is part of a subset that was picked to be rich in the highest values.

Each sequence was assayed on PfAP2-G AP2 domain (GST-tagged) (assay: gcPBM binding intensity (ln(normalized median fluorescence intensity)); higher = stronger DNA binding).
In short: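 An Agilent 4 × 180k array carrying primer-extended double-stranded 36-bp intergenic genomic probes and negative controls received GST-tagged P. falciparum DNA-binding domains expressed in E. coli, about 25 μg on average, for 1 h. The binding buffer contained 1× PBS, 1% milk, 0.2 mg/ml BSA, 0.5% salmon testes DNA and 0.03% Triton X-100. Binding intensity is the top Masliner-normalised natural-log median intensity across replicate spots of either probe orientation, read after Alexa488 anti-GST antibody staining and a 488 nm scan.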

Sequence	gcPBM binding intensity (ln)
TTTATTTATATTTATACACACAAACATAATACTACT [CACACA_site7039]	10.3 ± 0.28
TAATTTTCATATTTCTGTACATATATTATAAATATA [XGTACX_site3480]	11 ± 0.69
TATAAATATATATTTTGTACTTAATATAAATTTATA [XGTACX_site7996]	11 ± 0.62
ATTTTGTTATTATATATATATATATATATATATATA [XGTACX_negctrl_site590]	9.89 ± 0.49
AAAAAAAAAAAAAAAGTACACACTTTTGCGTACATG [CACACA_site3097]	12.3 ± 1.4
CATAATGTAAATAAGTGTACACATATATAATACATA [XGTACX_site3108]	11.6 ± 0.9
ATTATACAAAATGGTAAGGAAAAGGAAATTTTTTTT [CACACA_negctrl_site1090]	9.77 ± 0.014
TGAAATTTTTATACATGTACAAAATTAAATATAACA [XGTACX_site7324]	10.8 ± 0.49
AAAAAAAAAAAAAAAAGTACAAGCATTGCGTTTTAA [XGTACX_site6075]	11.5 ± 0.83
CTTATTTAAGAGTATGAACACACATCATACACATAT [CACACA_site9205]	10.3 ± 0.23
TTTTTTTTTTTTTTTTTTTTTTTGCTCAGTGTGGTA [CACACA_negctrl_site29]	9.95 ± 0.56
AAATTATAATATAATACACACATAAAAAAAAAATCA [CACACA_site3634]	9.975 ± 0.049
TTTTATTATTTGTCTTGTACTCATTGTAAGAGTATG [XGTACX_site1538]	11.4 ± 0.91
ATATTATATTGGATGTTGCACTTAACAAAAGGATAT [GTGCAC_site9478]	10.2 ± 0.23
TTTGTATAATACATGTGTACGTATTTTTATATAAAT [XGTACX_site8656]	11.6 ± 0.95
ACCATTTGTACTTACGCACACATAAAATATATATAT [CACACA_site1545]	11.5 ± 1
AAAATAATAATAAAAAGTACATGTGTATATAATAAA [XGTACX_site754]	11.3 ± 0.82
ACAGTATCTGGTAGCTGTACGAGTCGTAGAGAGTAG [XGTACX_site2041]	11.2 ± 0.71
TATTTTGTTTTAAAAGTACACACTTTTAATTAGATT [CACACA_site1180]	11.5 ± 1
TTTAATAATTATTAAAGTACAAAATAAATATTGAAT [XGTACX_site7538]	11 ± 0.62
TTTTAATTTTGTTGTTGTACAAATAACATGTGAGGG [XGTACX_site4401]	11.2 ± 0.83
TATATAAACATCGGTAGTACACACATTCATGTATTT [XGTACX_site6443]	11.5 ± 0.71
AAAAAAAAAAAAAAAGGTACAGTAAAAAATTCCTCT [XGTACX_site5947]	11.7 ± 0.98

Sequence	gcPBM binding intensity (ln)
TCTATTTTCTTATGAATGCACTAATTTATAAAACGT	10.1 ± 0.13
AATTTTGTTAAAAGGACACACAATTCAATATATTAA [CACACA_site647]	11.1 ± 0.73
AATTTTTATTTGTACACACATACATATATATTATAT [CACACA_site993]	11.4 ± 0.83
AACACCAATTCATATGCACACACATCTGCATATTAT [CACACA_site8523]	10.12 ± 0.078
CCCTTTTCTAAATATTGTACGTATAAATTATATTAC [XGTACX_site7676]	11.7 ± 0.88
TTGCTGTATTTATTTTGTACACATTTGGCATTATAT [XGTACX_site3408]	11.2 ± 0.73
GATTTATACAAATATGTACACACTAATTATATATTA [CACACA_site8045]	11.5 ± 0.87
AAAGATATTTTTATCTCACACATATAATATATATAT [CACACA_site5478]	9.84 ± 0.16
AGTTTTATATTTCTGAGTACTTATGAATCTAGCTCG [XGTACX_site4330]	11.2 ± 0.72
ATATATTTAATTTATGGTACACATAATTTTTTTAGA [XGTACX_site848]	11.2 ± 0.79
TAAAAAAAAAAAAAAGTACACACTTATAAAATATTA [CACACA_site872]	11.6 ± 1
ACGGATTAAAAAATGTGTACGCACAAAAAAAAAAAT [XGTACX_site8259]	11.7 ± 0.97
TTAAAATTAAAAATAGGTACACATATGAACAAGGAC [XGTACX_site1180]	11.5 ± 0.78
AATGATTGATTTTATTGTACGTACTCGGAATATGGT [XGTACX_site4976]	11.8 ± 1
TTTTAAATTTAGTGTAGTACACTTTTTTCAAATATA [XGTACX_site4659]	11.7 ± 1.2
TATATTTATAAGTGTACACATTATATAAATCCCTAT [CACACA_site6122]	11.7 ± 1.1
AACATATACACGAACACACACACATATATATATATA [CACACA_site502]	10.3 ± 0.26
TTTTTTTTGTGTATTTGTACATAATATATATATATA [XGTACX_site7092]	10.9 ± 0.49
AAAAAAAAAAAAAGGTGTACATGCAAAATAAATTCT [XGTACX_site4592]	11.6 ± 0.93
ATGGTAGTGATTAAAAGTACACGTAATTGTAAAAAT [XGTACX_site387]	11.7 ± 0.79
ATAATGACTAAATTTAAACACACAAGGGGAGTTTAC [CACACA_site8209]	9.725 ± 0.007
ATAAAATATAAAAATTGTACGATAATAATAGTAGGA [XGTACX_site8951]	10.8 ± 0.36
GTTATTCTTAATTTTTGTACACATTTTTATATTATT [XGTACX_site7227]	11.4 ± 0.7

Sequence	gcPBM binding intensity (ln)
TAAGTCATATAAATGTGTACATAAAAAAAAAAAATG [XGTACX_site1645]	11.6 ± 1
TATATTACTTTGTGTTGTACGGAAATATATATATAT [XGTACX_site4309]	11.3 ± 0.94
TGTAATATGAAATGTGTACACACGCACCCACAAAAA [CACACA_site8948]	11.6 ± 1
TATGAGGAAACGTGGTGTACTTTTTTTTAATAAAAA [XGTACX_site1351]	11.6 ± 0.93
ACAGAAAATAAAATTTGTACATATATAGAATAAAGA [XGTACX_site3014]	10.8 ± 0.39
CTTTTGCCCAAAAAGGTACACACCACAATGTACATA [CACACA_site809]	11.6 ± 0.91
ATATATGTATATATGTACATGAATATATAAAGAAAA [CACACA_negctrl_site315]	11.1 ± 0.67
TAATCTTTCGTACATGTACACACAGAAAAAAAAAAA [CACACA_site8798]	11.8 ± 1.3
ATACACATATGTTAATGTACACATATATAATATTTA [XGTACX_site163]	11.3 ± 0.78
TACACATGTTTAAAATGTACGTTTTATAACACACAC [XGTACX_site8229]	11.3 ± 0.82
ATAAATATCATATATATACACACGTAATACATAATA [CACACA_site4001]	9.935 ± 0.092
AAAAAATATTTTTACAGTACATATATATAAAATGTT [XGTACX_site3215]	10.9 ± 0.58
AATAATTGTTATAGTTGTACAATACATATATTACAA [XGTACX_site30]	11.3 ± 0.63
AAAATTATATATTATAGTACATAAAATTTTGATATA [XGTACX_site994]	10.9 ± 0.56
AAAAAAAAATATATATATATATATATAAATAAATTT [CACACA_negctrl_site519]	9.315 ± 0.007
TATATATATATATTATGTACTCATTTATTATCTTTT [XGTACX_site8051]	11.4 ± 1.1
TTTCTTTTTAAATAGGTGCATATTTTTATAAATATA	10.1 ± 0.38
ATATATATATACATATGTACATATATATTTATACAT [XGTACX_site2463]	11 ± 0.58
TTTATTTTGTAGTGTACACATATATATATATATATA [CACACA_site5843]	11.7 ± 0.96
AAATGTGTTAATGTGCGTACACATATATATAATATT [XGTACX_site2792]	11.7 ± 1.1
AATATCTAAAATGTGTGTACATAATATTTTTAATAT [XGTACX_site3831]	11.7 ± 1.1
AATTAATAAAAAAGGTGTACAGTAAATGCAATAATC [XGTACX_site7956]	11.7 ± 0.99
ATATTTATTTATTTATGTACGCACACAGTTGATATT [XGTACX_site5808]	11.7 ± 1

Sequence	gcPBM binding intensity (ln)
TGAAAAGAAAACACATGTACAAATATATAAATATAA [XGTACX_site6098]	10.8 ± 0.35
CATATATACGCATACACACACACACCCACACCCACA [CACACA_site1725]	10.6 ± 0.52
AGTTATATGTACTACACACGTACACAAAATAAGATA [CACACA_site3719]	11.6 ± 0.75
TTTTTTTTTTTTTTTTGTACTTATAAAAAATTTTTT [XGTACX_site1249]	11.1 ± 0.88
GTATAAAAAAATAAAAGTACAAAAAAAAAAGACTGA [XGTACX_site186]	11.4 ± 0.77
ATTTAAATAATATGTACACACATTTAAAAAGTTATA [CACACA_site7347]	11.6 ± 0.94
AATACTAAAAAGTGTACACATACATAAAAAATTGCA [CACACA_site5620]	11.6 ± 0.87
ATATAATAGAAGTGTACACACATATTTATGGGTGTA [CACACA_site5686]	11.5 ± 0.91
ACAAGTTAAAATATTACACACATATAAATATATATA [CACACA_site3132]	9.84 ± 0.099
AGTCTGAATAAAATTACACACATATACAGATATATA [CACACA_site5054]	9.8 ± 0.014
AAAGACAAAAGGAATTGTACATAATATATAAAATAT [XGTACX_site2923]	10.8 ± 0.54
AAAAATATATTATATGTACACACAAAATTAAGGGAT [CACACA_site8384]	11.5 ± 0.83
TAATATATTAATATATGTACGTATTTTTATTAATAT [XGTACX_site5346]	11.6 ± 0.93
TTAAGAATATCTTAGAGTACATTTTATCATCTTAAA [XGTACX_site8298]	11 ± 0.68
TTTTTTTTTTTTGGTAGTACATAAATATTTTATGGA [XGTACX_site6851]	12 ± 1.7
TATATGTGGGTTTTTTTTATGTGTTTTTCTTTTTTT [CACACA_negctrl_site936]	10.2 ± 0.18
ACACAAAAATAAAAATGTACAAATTAAAAAAAATGA [XGTACX_site2083]	10.8 ± 0.42
ATAACATAACATAATACACACATATAAAAAAGAAAT [CACACA_site3028]	10.1 ± 0.18
TATATATATATAATGTGTACATACTAAATAGAGGAC [XGTACX_site4153]	11.7 ± 1.1
ATAAATGAAAAAAAGCGTACATATAAAAAAATATAT [XGTACX_site5063]	11.6 ± 1
CAACATATGCATATGTGTACATATTTTATTTTCAAC [XGTACX_site2237]	11.7 ± 1.1
